According to PubChem BioAssay AID1159580 (chemical genetic matrix, 2015):
The whole screen tested about 5,500 compounds, of which about 2,000 (36%) were called active. Inconclusive results (about 18%) are left out. Cut-off read from the data, not from the text of the source: active = normalized growth mostly below about 0.91 (no sharp cut-off); inconclusive = no clear call, values can overlap the other calls; inactive = mostly above about 0.92. The list shows a part of the results.

Test: chemical genetic growth profiling, strain panel (AID 1159580);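 note: tested at 20 µM; growth read once vehicle control cultures reached saturation at 30 °C; 1 = growth at the plate median or of vehicle wells; lower values mean less growth of the strain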
Settings: S. cerevisiae deletion strains, growth OD

Measured: normalized growth

CO[C@H]1[C@@H](O)[C@@H](C)O[C@H](O[C@H]2CCC3(C)C4CCC5(C)[C@@H](C6=CC(=O)OC6)CC[C@]5(O)[C@@H]4CC[C@]3(O)C2)[C@@H]1O (stereo not given in full)
inactive: locus YAL021C, strain ccr4, hits give low values 0.993 | locus YAL026C, strain drs2, hits give low values 1.04 | locus YAL030W, strain snc1, hits give low values 1.03 | locus YBL061C, strain skt5, hits give low values 1.05 | locus YBR009C, strain hhf1, hits give low values 1.02 | locus YBR023C, strain chs3, hits give low values 1.03 | locus YBR171W, strain sec66, hits give low values 1.03 | locus YBR231C, strain swc5, hits give low values 1.02 | locus YBR279W, strain paf1, hits give low values 1.02 | locus YCL011C, strain gbp2, hits give low values 1.03 | locus YCL016C, strain dcc1, hits give low values 1.02 | locus YCL061C, strain MRC1, hits give low values 1.02 | locus YCL069W, strain vba3, hits give low values 1.02 | locus YCR088W, strain abp1, hits give low values 1.02 | locus YDL005C, strain med2, hits give low values 1.03 | locus YDL040C, strain nat1, hits give low values 1 | locus YDR001C, strain nth1, hits give low values 1.02 | locus YDR069C, strain doa4, hits give low values 1.03 | locus YDR137W, strain rgp1, hits give low values 1.04 | locus YDR159W, strain sac3, hits give low values 1.04 | locus YDR195W, strain ref2 1.01 | locus YDR297W, strain sur2, hits give low values 1.04 | locus YDR334W, strain swr1, hits give low values 1.02 | locus YDR335W, strain msn5, hits give low values 1.02 | locus YDR392W, strain spt3, hits give low values 1.02 | locus YEL003W, strain gim4, hits give low values 1.02 | locus YEL037C, strain rad23, hits give low values 1.02 | locus YEL061C, strain CIN8 (second series), hits give low values 1.02 | locus YER015W, strain faa2, hits give low values 1.02 | locus YER016W, strain bim1, hits give low values 1.02 | locus YER111C, strain swi4, hits give low values 1.03 | locus YER155C, strain BEM2 (second series), hits give low values 1.04 | locus YFR010W, strain ubp6, hits give low values 1.04 | locus YGL167C, strain pmr1, hits give low values 1.03 | locus YGL173C, strain kem1, hits give low values 1.04 | locus YGL227W, strain vid30, hits give low values 1.01 | locus YGL240W, strain doc1, hits give low values 1.04 | locus YGL253W, strain hxk2, hits give low values 1.03 | locus YHR013C, strain ard1, hits give low values 1.04 | locus YHR027C, strain rpn1, hits give low values 1.05 | locus YHR030C, strain SLT2, hits give low values 1.05 | locus YHR079C, strain IRE1, hits give low values 1.08 | locus YHR142W, strain chs7, hits give low values 1.03 | locus YJL092W, strain hpr5, hits give low values 1.02 | locus YJL095W, strain BCK1 (second series), hits give low values 1.02 | locus YJL095W, strain BCK1, hits give low values 1.04 | locus YJL115W, strain asf1, hits give low values 1.04 | locus YJL129C, strain trk1, hits give low values 1.03 | locus YJL154C, strain vps35, hits give low values 1.02 | locus YJL164C, strain tpk1, hits give low values 1.01 | locus YJL166W, strain qcr8, hits give low values 1.03 | locus YJL187C, strain SWE1, hits give low values 1.03 | locus YJR066W, strain TOR1, hits give low values 1.01 | locus YKL160W, strain elf1, hits give low values 1.01 | locus YKR026C, strain gcn3, hits give low values 1.02 | locus YKR091W, strain srl3, hits give low values 1.02 | locus YLL001W, strain dnm1, hits give low values 1.03 | locus YLL026W, hits give low values 1.03 | locus YLL041C, strain sdh2, hits give low values 1.02 | locus YLR027C, strain aat2, hits give low values 1 | locus YLR113W, strain HOG1, hits give low values 0.976 | locus YLR221C, strain rsa3, hits give low values 1.03 | locus YLR258W, strain gsy2, hits give low values 1 | locus YLR262C, strain YPT6 (second series), hits give low values 1.03 | locus YLR320W, strain mms22, hits give low values 1.03 | locus YLR342W, strain FKS1, hits give low values 1.03 | locus YLR357W, strain rsc2, hits give low values 1.06 | locus YLR370C, strain arc18, hits give low values 1.01 | locus YLR384C, strain iki3, hits give low values 1.04 | locus YML120C, strain ndi1, hits give low values 1.01 | locus YMR058W, strain fet3, hits give low values 1.03 | locus YMR125W, strain sto1, hits give low values 1.03 | locus YMR129W, hits give low values 1.02 | locus YMR205C, strain PFK2, hits give low values 1.06 | locus YMR231W, strain pep5, hits give low values 1 | locus YNL071W, strain lat1, hits give low values 1.02 | locus YNL183C, strain NPR1, hits give low values 1 | locus YNL209W, strain ssb2, hits give low values 1.02 | locus YNL248C, strain rpa49, hits give low values 1.03 | locus YNL322C, strain KRE1 (second series), hits give low values 1.02 | locus YNR049C, strain mso1, hits give low values 1.04 | locus YOR001W, strain rrp6, hits give low values 1.03 | locus YOR070C, strain gyp1, hits give low values 1.02 | locus YOR080W, strain dia2, hits give low values 1.04 | locus YOR083W, strain WHI5, hits give low values 1.02 | locus YOR106W, strain vam3, hits give low values 1.03 | locus YOR231W, strain MKK1, hits give low values 1.04 | locus YOR265W, strain rbl2, hits give low values 1.04 | locus YOR270C, strain vph1, hits give low values 1.08 | locus YOR290C, strain snf2, hits give low values 1.01 | locus YPL051W, strain arl3, hits give low values 1.01 | locus YPL078C, strain atp4, hits give low values 1.02 | locus YPL106C, strain sse1, hits give low values 1.02 | locus YPL240C, strain hsp82, hits give low values 1.01 | locus YPL256C, strain CLN2, hits give low values 1.08
